From PMC7862700, “An all-to-all approach to the identification of sequence-specific readers for epigenetic DNA modifications on cytosine”

Tests used:
Experiment in all cases: DAPPL (digital affinity profiling via proximity ligation, sequencing); 10 mM Tris-HCl pH 7.5, 50 mM NaCl, 1 mM DTT, 4% glycerol, room temperature, 30 min; GST-TFs on glutathione beads, 16-mer random dsDNA library, 0.1% formaldehyde crosslink after washing; high values mean tight binding
FEV = biological target: T1, FEV (Homo sapiens, UniProt Q99581 1-238); settings: protein: recombinant; tags: N-terminal GST; dsDNA, one strand shown
T1 sequence: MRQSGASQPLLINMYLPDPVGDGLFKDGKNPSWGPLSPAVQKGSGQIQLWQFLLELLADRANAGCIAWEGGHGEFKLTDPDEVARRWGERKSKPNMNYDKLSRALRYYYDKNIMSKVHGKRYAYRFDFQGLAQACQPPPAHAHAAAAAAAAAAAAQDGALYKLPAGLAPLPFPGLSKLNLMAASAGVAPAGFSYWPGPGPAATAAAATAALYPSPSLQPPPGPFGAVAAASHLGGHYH
Method in brief: (§1)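 Human transcription factors were made in yeast as GST fusions, captured on glutathione beads and barcoded with DNA. With a tag-only sample included, the pool was incubated with 200 nmole of a random double-stranded 16-mer DNA library in Tris/NaCl/DTT/glycerol buffer at room temperature for 30 min, then crosslinked with 0.1% formaldehyde after washing, ligated by proximity, amplified and sequenced. For binding signal, each hexamer's read frequency for a factor is divided by its frequency for the tag-only sample.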

ETV5 = ETV5 (Homo sapiens, UniProt P41161 1-510); settings: protein: recombinant; tags: N-terminal GST; dsDNA, one strand shown
Chain of ETV5 (P41161 whole entry): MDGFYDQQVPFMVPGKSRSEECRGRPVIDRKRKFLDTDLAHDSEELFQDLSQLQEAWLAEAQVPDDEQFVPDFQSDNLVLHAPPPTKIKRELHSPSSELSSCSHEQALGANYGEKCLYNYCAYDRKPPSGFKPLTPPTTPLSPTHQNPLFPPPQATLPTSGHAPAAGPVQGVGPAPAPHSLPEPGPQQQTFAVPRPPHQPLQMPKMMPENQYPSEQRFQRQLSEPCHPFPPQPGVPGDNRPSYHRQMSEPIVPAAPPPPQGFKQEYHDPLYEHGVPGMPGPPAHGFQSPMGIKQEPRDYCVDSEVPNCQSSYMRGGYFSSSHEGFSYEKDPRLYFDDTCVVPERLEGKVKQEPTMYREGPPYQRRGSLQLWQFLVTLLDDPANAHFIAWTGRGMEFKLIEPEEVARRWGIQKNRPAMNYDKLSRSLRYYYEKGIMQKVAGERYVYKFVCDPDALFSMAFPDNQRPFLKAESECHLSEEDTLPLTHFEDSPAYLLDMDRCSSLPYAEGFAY
Method in brief: as §1

HSF1 = HSF1 (Homo sapiens, UniProt Q00613 1-529); settings: protein: recombinant; tags: N-terminal GST; chain copies: 3; dsDNA, one strand shown
Chain of HSF1 (Q00613 whole entry): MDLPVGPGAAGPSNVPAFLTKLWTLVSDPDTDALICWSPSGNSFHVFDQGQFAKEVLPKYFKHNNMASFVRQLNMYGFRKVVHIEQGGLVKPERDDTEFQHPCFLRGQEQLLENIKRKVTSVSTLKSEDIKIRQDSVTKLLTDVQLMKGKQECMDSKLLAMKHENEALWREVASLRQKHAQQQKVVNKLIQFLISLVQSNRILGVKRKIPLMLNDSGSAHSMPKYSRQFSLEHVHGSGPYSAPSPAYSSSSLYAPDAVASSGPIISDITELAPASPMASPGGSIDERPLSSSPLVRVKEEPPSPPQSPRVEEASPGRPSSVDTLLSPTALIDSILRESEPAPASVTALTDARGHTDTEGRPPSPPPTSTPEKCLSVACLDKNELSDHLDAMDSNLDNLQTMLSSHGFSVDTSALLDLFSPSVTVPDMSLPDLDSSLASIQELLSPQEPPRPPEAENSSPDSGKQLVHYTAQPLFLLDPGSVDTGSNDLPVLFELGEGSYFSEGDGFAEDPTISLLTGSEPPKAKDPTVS
Method in brief: as §1

SPIC = biological target: T2, SPIC (Homo sapiens, UniProt Q8N5J4 1-248); settings: protein: recombinant; tags: N-terminal GST; dsDNA, one strand shown
T2 sequence: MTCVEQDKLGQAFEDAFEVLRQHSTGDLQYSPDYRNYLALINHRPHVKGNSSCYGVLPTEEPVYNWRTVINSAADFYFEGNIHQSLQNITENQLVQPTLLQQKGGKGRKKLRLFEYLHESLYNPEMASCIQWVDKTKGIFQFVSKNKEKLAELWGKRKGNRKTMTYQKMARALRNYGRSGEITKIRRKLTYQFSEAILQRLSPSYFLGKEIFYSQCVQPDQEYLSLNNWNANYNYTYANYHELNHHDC
Method in brief: as §1

ELF4 = ELF4 (Homo sapiens, UniProt Q99607 1-663); settings: protein: recombinant; tags: N-terminal GST; dsDNA, one strand shown
Chain of ELF4 (Q99607 whole entry): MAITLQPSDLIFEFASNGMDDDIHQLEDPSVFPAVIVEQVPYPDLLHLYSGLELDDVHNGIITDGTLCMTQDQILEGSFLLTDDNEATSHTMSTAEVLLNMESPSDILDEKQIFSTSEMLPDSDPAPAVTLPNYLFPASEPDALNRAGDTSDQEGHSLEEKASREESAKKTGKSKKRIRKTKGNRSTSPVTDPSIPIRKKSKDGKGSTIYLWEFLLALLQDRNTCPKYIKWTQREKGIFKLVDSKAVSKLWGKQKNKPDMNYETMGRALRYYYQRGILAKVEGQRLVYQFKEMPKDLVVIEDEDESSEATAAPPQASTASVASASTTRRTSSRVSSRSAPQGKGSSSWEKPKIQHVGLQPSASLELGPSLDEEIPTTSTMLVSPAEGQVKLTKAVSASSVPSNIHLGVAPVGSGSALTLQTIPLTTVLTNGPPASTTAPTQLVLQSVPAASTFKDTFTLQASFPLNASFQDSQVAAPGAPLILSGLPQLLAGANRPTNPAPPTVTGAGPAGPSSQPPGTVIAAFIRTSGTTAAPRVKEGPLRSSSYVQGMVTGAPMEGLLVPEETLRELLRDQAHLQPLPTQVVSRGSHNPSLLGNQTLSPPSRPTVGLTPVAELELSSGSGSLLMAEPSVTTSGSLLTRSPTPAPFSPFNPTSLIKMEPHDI
Method in brief: as §1

ELK4 = biological target: T3, ELK4 (Homo sapiens, UniProt P28324-2 1-405); settings: protein: recombinant; tags: N-terminal GST; dsDNA, one strand shown
T3 sequence: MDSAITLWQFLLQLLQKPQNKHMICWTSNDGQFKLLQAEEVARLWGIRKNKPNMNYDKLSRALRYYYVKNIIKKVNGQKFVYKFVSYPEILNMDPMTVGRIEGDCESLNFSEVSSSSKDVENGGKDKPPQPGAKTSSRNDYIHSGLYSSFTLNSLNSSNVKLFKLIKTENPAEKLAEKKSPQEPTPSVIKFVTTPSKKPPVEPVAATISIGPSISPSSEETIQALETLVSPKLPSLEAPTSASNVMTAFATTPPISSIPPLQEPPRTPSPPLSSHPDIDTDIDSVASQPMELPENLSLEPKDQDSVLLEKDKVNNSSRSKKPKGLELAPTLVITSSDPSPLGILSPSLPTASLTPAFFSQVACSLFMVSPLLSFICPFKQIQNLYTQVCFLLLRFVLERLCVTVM
Method in brief: as §1

ETV2 = biological target: T4, ETV2 (Homo sapiens, UniProt O00321 1-342); settings: protein: recombinant; tags: N-terminal GST; dsDNA, one strand shown
T4 sequence: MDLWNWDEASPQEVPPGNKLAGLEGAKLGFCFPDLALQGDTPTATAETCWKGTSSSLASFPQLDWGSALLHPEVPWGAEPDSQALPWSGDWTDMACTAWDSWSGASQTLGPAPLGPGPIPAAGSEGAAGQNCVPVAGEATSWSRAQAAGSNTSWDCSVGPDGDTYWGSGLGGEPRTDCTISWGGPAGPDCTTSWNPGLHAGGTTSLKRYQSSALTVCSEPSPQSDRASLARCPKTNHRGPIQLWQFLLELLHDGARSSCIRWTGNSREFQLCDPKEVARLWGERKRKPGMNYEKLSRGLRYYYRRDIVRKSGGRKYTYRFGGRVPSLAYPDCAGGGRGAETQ
Method in brief: as §1

ELF3 = biological target: T5, ELF3 (Homo sapiens, UniProt P78545 1-371); settings: protein: recombinant; tags: N-terminal GST; dsDNA, one strand shown
T5 sequence: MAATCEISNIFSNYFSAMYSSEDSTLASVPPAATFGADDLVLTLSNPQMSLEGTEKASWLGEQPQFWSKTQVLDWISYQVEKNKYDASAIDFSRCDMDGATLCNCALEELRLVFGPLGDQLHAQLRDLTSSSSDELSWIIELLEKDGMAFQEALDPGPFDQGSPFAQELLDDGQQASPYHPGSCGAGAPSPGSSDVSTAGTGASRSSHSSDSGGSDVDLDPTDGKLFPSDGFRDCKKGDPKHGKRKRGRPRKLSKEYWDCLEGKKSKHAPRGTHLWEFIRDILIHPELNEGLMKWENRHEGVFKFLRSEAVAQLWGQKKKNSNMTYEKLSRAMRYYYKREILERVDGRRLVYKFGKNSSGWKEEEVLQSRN
Method in brief: as §1

CRX = CRX (Homo sapiens, UniProt O43186 1-299); settings: protein: recombinant; tags: N-terminal GST; dsDNA, one strand shown
Chain of CRX (O43186 whole entry): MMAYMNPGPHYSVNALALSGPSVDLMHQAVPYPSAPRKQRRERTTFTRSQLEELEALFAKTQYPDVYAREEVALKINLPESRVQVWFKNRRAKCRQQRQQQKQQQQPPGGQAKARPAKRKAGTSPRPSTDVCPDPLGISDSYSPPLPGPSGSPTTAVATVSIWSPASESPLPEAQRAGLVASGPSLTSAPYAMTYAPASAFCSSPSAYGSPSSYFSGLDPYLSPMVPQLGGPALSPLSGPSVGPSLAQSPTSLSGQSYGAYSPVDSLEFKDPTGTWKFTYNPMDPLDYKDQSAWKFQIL
Method in brief: as §1

ETV1 = ETV1 (Homo sapiens, UniProt P50549 1-477); settings: protein: recombinant; tags: N-terminal GST; dsDNA, one strand shown
Chain of ETV1 (P50549 whole entry): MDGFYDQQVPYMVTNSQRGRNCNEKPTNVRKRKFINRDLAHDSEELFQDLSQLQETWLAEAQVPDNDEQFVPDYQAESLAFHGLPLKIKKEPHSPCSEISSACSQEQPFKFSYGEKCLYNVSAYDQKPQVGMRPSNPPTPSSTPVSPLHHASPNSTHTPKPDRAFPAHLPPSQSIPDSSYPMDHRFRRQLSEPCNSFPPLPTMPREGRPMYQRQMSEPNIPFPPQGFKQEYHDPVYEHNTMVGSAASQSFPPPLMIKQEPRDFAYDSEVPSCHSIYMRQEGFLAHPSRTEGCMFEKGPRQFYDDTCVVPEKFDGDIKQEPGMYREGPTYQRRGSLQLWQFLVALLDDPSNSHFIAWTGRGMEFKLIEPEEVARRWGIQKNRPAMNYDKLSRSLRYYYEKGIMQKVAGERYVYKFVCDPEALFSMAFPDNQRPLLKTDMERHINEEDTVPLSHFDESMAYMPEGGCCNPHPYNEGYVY
Method in brief: as §1

ERF = biological target: T6, ERF (Homo sapiens, UniProt P50548 1-548); settings: protein: recombinant; tags: N-terminal GST; dsDNA, one strand shown
T6 sequence: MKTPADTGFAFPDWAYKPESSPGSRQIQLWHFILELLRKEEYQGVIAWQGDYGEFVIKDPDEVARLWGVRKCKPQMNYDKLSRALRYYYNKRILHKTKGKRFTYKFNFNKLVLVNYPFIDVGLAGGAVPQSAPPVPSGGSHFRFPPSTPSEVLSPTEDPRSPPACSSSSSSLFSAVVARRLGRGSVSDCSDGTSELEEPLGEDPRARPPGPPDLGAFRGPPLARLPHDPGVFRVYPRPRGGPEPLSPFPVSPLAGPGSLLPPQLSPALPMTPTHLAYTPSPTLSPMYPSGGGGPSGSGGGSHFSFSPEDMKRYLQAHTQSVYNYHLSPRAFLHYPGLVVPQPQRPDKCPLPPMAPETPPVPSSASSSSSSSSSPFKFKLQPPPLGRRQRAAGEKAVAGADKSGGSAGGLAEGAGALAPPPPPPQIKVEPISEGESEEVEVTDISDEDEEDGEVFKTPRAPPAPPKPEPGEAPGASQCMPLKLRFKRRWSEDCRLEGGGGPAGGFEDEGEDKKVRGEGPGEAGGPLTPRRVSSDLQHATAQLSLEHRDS
Method in brief: as §1

ETV3L = biological target: T7, ETV3L (Homo sapiens, UniProt Q6ZN32 1-361); settings: protein: recombinant; tags: N-terminal GST; dsDNA, one strand shown
T7 sequence: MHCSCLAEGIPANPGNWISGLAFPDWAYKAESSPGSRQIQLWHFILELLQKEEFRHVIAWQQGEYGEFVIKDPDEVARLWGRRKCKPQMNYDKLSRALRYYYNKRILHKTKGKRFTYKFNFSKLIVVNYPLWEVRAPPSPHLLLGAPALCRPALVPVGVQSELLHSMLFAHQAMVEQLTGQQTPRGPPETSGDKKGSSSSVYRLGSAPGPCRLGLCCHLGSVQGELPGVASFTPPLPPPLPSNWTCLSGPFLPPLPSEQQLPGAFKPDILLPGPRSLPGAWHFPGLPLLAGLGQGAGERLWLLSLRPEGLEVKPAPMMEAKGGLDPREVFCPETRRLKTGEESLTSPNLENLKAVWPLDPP
Method in brief: as §1

ETS2 = biological target: T8, ETS2 (Homo sapiens, UniProt P15036 1-469); settings: protein: recombinant; tags: N-terminal GST; dsDNA, one strand shown
T8 sequence: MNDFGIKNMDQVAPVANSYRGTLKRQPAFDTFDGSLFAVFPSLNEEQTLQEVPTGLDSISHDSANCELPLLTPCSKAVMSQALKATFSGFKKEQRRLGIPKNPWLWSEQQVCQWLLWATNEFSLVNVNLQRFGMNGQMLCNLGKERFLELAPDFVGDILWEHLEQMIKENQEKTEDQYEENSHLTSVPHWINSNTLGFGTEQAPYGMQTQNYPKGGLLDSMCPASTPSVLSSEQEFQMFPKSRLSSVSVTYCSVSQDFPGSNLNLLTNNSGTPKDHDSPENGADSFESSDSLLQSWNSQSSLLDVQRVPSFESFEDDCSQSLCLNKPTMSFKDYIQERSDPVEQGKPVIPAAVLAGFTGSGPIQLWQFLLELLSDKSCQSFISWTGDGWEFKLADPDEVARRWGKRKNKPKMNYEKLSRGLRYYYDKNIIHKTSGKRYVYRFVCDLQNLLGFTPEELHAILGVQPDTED
Method in brief: as §1

SPDEF = biological target: T9, SPDEF (Homo sapiens, UniProt O95238 1-335); settings: protein: recombinant; tags: N-terminal GST; dsDNA, one strand shown
T9 sequence: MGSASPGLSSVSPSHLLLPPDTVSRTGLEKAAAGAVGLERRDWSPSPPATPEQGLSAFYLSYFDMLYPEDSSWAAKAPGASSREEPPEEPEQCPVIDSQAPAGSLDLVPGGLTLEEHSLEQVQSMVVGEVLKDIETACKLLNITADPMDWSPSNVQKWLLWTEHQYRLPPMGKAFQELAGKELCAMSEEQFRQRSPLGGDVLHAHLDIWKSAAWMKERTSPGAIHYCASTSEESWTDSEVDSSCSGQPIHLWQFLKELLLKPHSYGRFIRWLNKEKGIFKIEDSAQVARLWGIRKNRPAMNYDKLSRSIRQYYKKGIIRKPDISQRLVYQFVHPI
Method in brief: as §1

ETV7 = biological target: T10, ETV7 (Homo sapiens, UniProt Q9Y603 1-341); settings: protein: recombinant; tags: N-terminal GST; dsDNA, one strand shown
T10 sequence: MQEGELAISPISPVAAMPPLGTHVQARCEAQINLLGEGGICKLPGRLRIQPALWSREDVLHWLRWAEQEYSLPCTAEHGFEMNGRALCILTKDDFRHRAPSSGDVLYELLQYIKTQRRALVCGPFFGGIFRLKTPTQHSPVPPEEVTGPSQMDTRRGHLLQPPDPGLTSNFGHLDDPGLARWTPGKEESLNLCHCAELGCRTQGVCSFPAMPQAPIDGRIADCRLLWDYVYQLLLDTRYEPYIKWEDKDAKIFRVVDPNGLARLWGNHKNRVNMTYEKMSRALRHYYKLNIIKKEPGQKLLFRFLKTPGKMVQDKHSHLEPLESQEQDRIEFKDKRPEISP
Method in brief: as §1

ELF5 = biological target: T11, ELF5 (Homo sapiens, UniProt Q9UKW6-2 1-255); settings: protein: recombinant; tags: N-terminal GST; dsDNA, one strand shown
T11 sequence: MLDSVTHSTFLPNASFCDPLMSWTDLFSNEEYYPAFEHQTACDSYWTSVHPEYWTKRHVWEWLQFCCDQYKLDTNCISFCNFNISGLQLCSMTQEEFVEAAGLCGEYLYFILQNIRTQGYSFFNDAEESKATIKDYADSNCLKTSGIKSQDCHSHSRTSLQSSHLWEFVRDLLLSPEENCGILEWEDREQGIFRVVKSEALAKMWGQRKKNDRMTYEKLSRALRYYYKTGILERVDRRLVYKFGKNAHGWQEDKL
Method in brief: as §1

ETV3 = biological target: T12, ETV3 (Homo sapiens, UniProt P41162-2 1-143); settings: protein: recombinant; tags: N-terminal GST; dsDNA, one strand shown
T12 sequence: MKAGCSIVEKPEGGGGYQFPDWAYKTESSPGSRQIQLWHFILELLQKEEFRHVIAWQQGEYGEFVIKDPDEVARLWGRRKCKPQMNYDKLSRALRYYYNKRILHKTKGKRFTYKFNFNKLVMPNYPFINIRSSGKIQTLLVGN
Method in brief: as §1

ETV6 = ETV6 (Homo sapiens, UniProt P41212 1-452); settings: protein: recombinant; tags: N-terminal GST; dsDNA, one strand shown
Chain of ETV6 (P41212 whole entry): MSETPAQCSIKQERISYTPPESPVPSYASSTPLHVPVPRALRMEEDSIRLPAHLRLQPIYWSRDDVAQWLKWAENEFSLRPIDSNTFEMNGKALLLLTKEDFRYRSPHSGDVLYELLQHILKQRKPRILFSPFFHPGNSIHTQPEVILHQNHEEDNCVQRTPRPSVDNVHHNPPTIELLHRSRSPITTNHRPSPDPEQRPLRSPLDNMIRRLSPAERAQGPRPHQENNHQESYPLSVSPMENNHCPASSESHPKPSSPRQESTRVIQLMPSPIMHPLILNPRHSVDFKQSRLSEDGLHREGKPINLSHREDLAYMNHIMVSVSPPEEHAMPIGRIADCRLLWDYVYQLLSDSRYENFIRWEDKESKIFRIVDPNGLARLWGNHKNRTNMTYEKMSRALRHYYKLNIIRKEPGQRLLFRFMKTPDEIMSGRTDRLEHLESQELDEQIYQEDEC
Method in brief: as §1

Sequence: CCCTTA
- binding signal (FEV): 1.24 fold enrichment (6-mer frequency, TF over GST control)
- binding signal (ETV5): 1.28 fold enrichment (6-mer frequency, TF over GST control)
- binding signal (HSF1): 1.28 fold enrichment (6-mer frequency, TF over GST control)
- binding signal (SPIC): 1.31 fold enrichment (6-mer frequency, TF over GST control)
- binding signal (ELF4): 1.39 fold enrichment (6-mer frequency, TF over GST control)
- binding signal (ELK4): 1.21 fold enrichment (6-mer frequency, TF over GST control)
- binding signal (ETV2): 1.41 fold enrichment (6-mer frequency, TF over GST control)
- binding signal (ELF3): 1.29 fold enrichment (6-mer frequency, TF over GST control)
- binding signal (CRX): 1.59 fold enrichment (6-mer frequency, TF over GST control)
- binding signal (ETV1): 1.21 fold enrichment (6-mer frequency, TF over GST control)
- binding signal (ERF): 1.32 fold enrichment (6-mer frequency, TF over GST control)
- binding signal (ETV3L): 1.41 fold enrichment (6-mer frequency, TF over GST control)
- binding signal (ETS2): 1.34 fold enrichment (6-mer frequency, TF over GST control)
- binding signal (SPDEF): 1.38 fold enrichment (6-mer frequency, TF over GST control)
- binding signal (ETV7): 1.23 fold enrichment (6-mer frequency, TF over GST control)
- binding signal (ELF5): 1.2 fold enrichment (6-mer frequency, TF over GST control)
- binding signal (ETV3): 1.39 fold enrichment (6-mer frequency, TF over GST control)
- binding signal (ETV6): 1.24 fold enrichment (6-mer frequency, TF over GST control)
